In the library only some 0.96% were active in any assay of this set; here they are far more common.
V-ATPase pH: yeast V-ATPase proton transport regulation by pHLuorin; actives 0.37% (n = 350,000); S. cerevisiae, pHLuorin cytosolic pH fluorescence; response, % at 10 µM; in the data active = response mostly above about 7.3%, no sharp cut-off; inactive = mostly below about 5.4%; note: actives read high
HDAC3 inh: inhibitors of human histone deacetylase 3. actives 0.15% (n = 320,000). AID 2718. recombinant HDAC3, fluorogenic peptide/trypsin coupled, fluorescence. inhibition, % at 8.3 µM; in the data active = inhibition above about 26%, passing the limit was not always enough; inconclusive = no clear call, values can overlap the other calls
DAGLB inhibitor: diacylglycerol lipase beta (human) inhibition. Q8NCG7. HEK293T DAGLB membrane lysate, EnzChek fluorogenic substrate. inhibition, % at 5.17 µM. actives 0.059% (n = 340,000). AID 504411; in the data active = inhibition above about 34%
Target sequence (Q8NCG7 whole entry, looked up): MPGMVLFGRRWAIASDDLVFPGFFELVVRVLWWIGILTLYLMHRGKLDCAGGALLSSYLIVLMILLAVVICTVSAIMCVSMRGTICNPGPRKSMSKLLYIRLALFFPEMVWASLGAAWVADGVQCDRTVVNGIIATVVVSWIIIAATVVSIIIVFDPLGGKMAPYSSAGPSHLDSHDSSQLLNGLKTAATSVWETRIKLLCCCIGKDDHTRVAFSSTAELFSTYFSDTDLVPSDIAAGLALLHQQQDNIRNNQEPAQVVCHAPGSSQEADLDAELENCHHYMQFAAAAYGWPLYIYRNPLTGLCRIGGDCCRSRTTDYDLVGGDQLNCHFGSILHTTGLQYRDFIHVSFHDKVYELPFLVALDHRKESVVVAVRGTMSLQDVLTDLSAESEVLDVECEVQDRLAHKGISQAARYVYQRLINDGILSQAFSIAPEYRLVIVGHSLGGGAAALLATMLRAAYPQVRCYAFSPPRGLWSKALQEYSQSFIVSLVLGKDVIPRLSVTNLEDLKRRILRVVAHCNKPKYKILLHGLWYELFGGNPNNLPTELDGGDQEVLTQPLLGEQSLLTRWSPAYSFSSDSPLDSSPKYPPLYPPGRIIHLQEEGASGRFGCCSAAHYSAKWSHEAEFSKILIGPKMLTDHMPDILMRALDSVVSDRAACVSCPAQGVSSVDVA
Rtt109 Vps75: C. albicans Rtt109 histone acetyltransferase inhibition | purified Rtt109/Vps75, ThioGlo CoA-SH fluorescence, 4 h | inhibition, % at 34.9 µM | actives 0.16% (n = 330,000);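 active = inhibition of at least 50% in every replicate; inconclusive = best replicate reaches 50% inhibition but some replicates fall short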
beta cell repl: induces beta-cell replication in MIN6 cells | MIN6 cells proliferation, ATPlite luminescence, 48 h; cells starved in 0.2% serum; 100% = growth in 10% serum | proliferation, % at 10 µM | actives 0.29% (n = 330,000);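 active = compounds whose signal lies at least 3.5 SD above the mean of all wells on their plate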
Large screens that a line does not name were inactive.

CC(=O)Oc1oc(-c2ccccc2)nc1/C=N/c1ccccn1	HDAC3 inh 84
CCOC(=O)c1c(-c2ccccc2)csc1NC(=O)CSc1nnc(C)s1	none
O=C(CSc1ncnc2scc(-c3ccc(F)cc3)c12)c1ccc2c(c1)OCCO2	HDAC3 inh 81.2
Cc1ccc(-n2sc3ccccc3c2=O)cc1	HDAC3 inh 52
CCOC(=O)c1c(N2C(=O)CC(Sc3ccccc3C(=O)O)C2=O)sc2c1CCCC2 (stereo not given)	Rtt109 Vps75 88
CC1(C)CC(=O)C2=C(C1)OC1=C(C2)C(=O)CC(C)(C)C1	V-ATPase pH 146
CS(=O)(=O)c1ncc(Cl)c(C(=O)Nc2ccc(OC(F)F)cc2)n1	none
COc1ccccc1CNC(=O)c1oc2ccc(S(=O)(=O)N3CCOCC3)cc2c1C	none
COCc1ccc(C(=O)N2CCCC(Nc3ccc(C(C)C)cc3)C2)s1 (stereo not given)	none
Oc1ccccc1CNc1cnc2ccccc2c1	Rtt109 Vps75 56.7
CCOC(=O)c1c(CSC(=N)N)n(-c2ccc(C)cc2)c2cc(Br)c(OC(C)=O)cc12	none
CC(C)C(=O)Nc1ccc(-c2nc3ccccc3c(=O)o2)cc1	HDAC3 inh 55.6
C=CCC[C@H](Cc1ccc(F)cc1)C(=O)OC[C@@H](Cc1c[nH]c2ccccc12)NC(=O)[C@@H](CC=C)CC(=O)N(CCO)Cc1ccccc1	HDAC3 inh 40.0
O=C(Nc1cccnc1)c1ccc2nc(-c3ccccc3)c(-c3ccccc3)nc2c1	none
CCCCCc1nc(N)c(C#N)c(-c2ccco2)c1CCCC	none
CCCC(=O)Nc1ccc(C(=O)n2nnc3ccccc32)cc1	HDAC3 inh 75
COc1ccc(Nc2nc(N3CCCCC3)nc3ccccc23)c(OC)c1	none
O=C(NN1C(=O)/C(=C/C=C/c2ccco2)SC1=S)c1ccccc1O	Rtt109 Vps75 70.0
CCN(CC)c1nc(Nc2ccc(Cl)cc2)nc(OCC#N)n1	HDAC3 inh 31.6
C=CCOc1ccc(-c2nc3c(c(=O)[nH]c(=O)n3Cc3ccccc3)n2CCCOC)cc1	none
O=C(c1ccccc1)c1cc(Cl)ccc1N1C(=O)C=CC1=O	V-ATPase pH 12.5 (no result: HDAC3 inh, Rtt109 Vps75, beta cell repl)
C=CC[C@H](CC(=O)N[C@H](CO)Cc1ccccc1)C(=O)N[C@@H](COC(=O)[C@H](CC=C)CC(=O)OC(C)(C)C)Cc1c[nH]c2ccccc12	HDAC3 inh 44.3
N/C(=N\OC(=O)COc1ccc(Cl)cc1Cl)c1ccccn1	none
CC1(C)C2CCC1(C)C(OCCNCCOC(=O)Nc1ccccc1)C2 (stereo not given)	V-ATPase pH 13.6
C/C(=N\NC(=O)c1cc(C(C)(C)C)[nH]n1)C12CC3CC(CC(C3)C1)C2	none
O=c1ncn(-c2cccc([N+](=O)[O-])c2)c2ccccc12	none
CC1CCCN(Cc2c(O)ccc3c(=O)c(-c4ccc(Cl)cc4)coc23)C1 (stereo not given)	none (no result: HDAC3 inh)
COc1ccc(Cl)cc1C(=O)OCC(=O)Nc1sccc1C(N)=O	none
COc1cc(/C=N/N=C(N)N)ccc1OCc1ccccc1Cl	Rtt109 Vps75 69.0
C=CC[C@@H](CC(=O)N[C@H](CO)Cc1ccccc1)C(=O)N[C@H](COC(=O)[C@@H](CC=C)CC(=O)OC(C)(C)C)Cc1c[nH]c2ccccc12	none
COC(=O)C1=C(C)NC2=C(C(=O)CCC2)C1c1ccc(-c2ccsc2C(=O)OC)o1 (stereo not given)	HDAC3 inh 32.5, Rtt109 Vps75 inconclusive
O=S(=O)(c1ccc(F)cc1)c1nc(-c2ccco2)oc1NCCCn1ccnc1	none (no result: HDAC3 inh, Rtt109 Vps75, beta cell repl)
Cc1cc(C)c2c(=O)n(CC(=O)Nc3cccc(Cl)c3C)sc2n1	Rtt109 Vps75 150
Nc1nc(SCc2ccc(F)cc2)ns1	V-ATPase pH 24
O=c1c2ccccc2sn1-c1ccc(F)cc1	Rtt109 Vps75 inconclusive
CCOC(=O)c1c(S(=O)(=O)NCC(=O)Nc2cc(C)ccc2OC)c(C)n(C)c1C	none
C=CC[C@H](CC(=O)N(CCO)Cc1ccccc1)C(=O)N[C@H](COC(=O)[C@@H](CC=C)Cc1ccc(F)cc1)Cc1ccccc1	HDAC3 inh 33.2
O=C(c1cc(=O)[nH]c2ccccc12)N1CCN(c2ccccc2)CC1	none
O=C(c1cccc(F)c1)n1nnc2ccccc21	none
CCCCn1c(=O)c(CCC(=O)O)nc2ccccc21	none
CCn1c(C)c(CS(=O)(=O)c2ccccc2)[nH]c1=O	Rtt109 Vps75 118.8
CCOC(=O)C1CCN(C(=O)COC(=O)CNC(=O)c2sc3ccccc3c2Cl)CC1	none
CC(=O)c1ccccc1OC(=O)c1ccc([N+](=O)[O-])o1	Rtt109 Vps75 57.7
Cc1ccc2nc(-c3ccc(NC(=S)NC4CC(C)(C)NC(C)(C)C4)cc3)sc2c1	Rtt109 Vps75 62.2
Cc1ccccc1OCC(=O)NC1=NCCS1	V-ATPase pH 17
COCCNC(=O)C1=C(N)C(C(=O)Nc2ccc(C)c(S(=O)(=O)N3CCCCC3)c2)SC1=Nc1ccc(C)cc1C (stereo not given)	Rtt109 Vps75 58
CCOC(=O)c1oc2ccccc2c1COC(=O)C(C)NC(=O)c1ccco1 (stereo not given)	none
Clc1ccc(Cn2nnc(-c3ccc(CN4CCOCC4)cc3)n2)cc1	none
COc1ccc(CC(=O)OC(C)CN2CCCC2)cc1 (stereo not given)	none
CCOC(=O)c1c(CSC(=N)N)n(C)c2cc(Br)c(OC(C)=O)cc12	Rtt109 Vps75 85
CCOc1ccccc1N1CCN(C(=O)c2ccncc2)CC1	Rtt109 Vps75 51
COC(=O)c1ccccc1-c1c2ccc(=N)cc-2oc2cc(N)ccc12	V-ATPase pH 454.2
COc1ccc(S(=O)(=O)N(C)C)cc1NC(=O)Cc1ccc(S(=O)(=O)N2CCOCC2)s1	Rtt109 Vps75 51 (no result: HDAC3 inh)
NC(=O)c1ccccc1NC(=O)CSC1=NCCS1	none
COC(=O)c1ccc(NC(=O)Cn2nnc3ccccc32)cc1	none
COc1c(C(CC(C)C)OC(C)=O)ccc2c1C(=O)OCc1cc(C)cc(O)c1O2 (stereo not given)	HDAC3 inh 33.9
Cc1cc(Cl)ccc1NC(=S)N1CCN(Cc2ccc3c(c2)OCO3)CC1	none
COc1ccc(NS(=O)(=O)c2cc(NC(=O)c3ccc(C)o3)ccc2N2CCCCC2)cc1	none
CS(=O)(=O)c1ncc(Cl)c(C(=O)Nc2ccc(N3CCOCC3)cc2)n1	Rtt109 Vps75 110 (no result: HDAC3 inh)
Cc1noc2ncnc(Oc3cc(Cl)ccc3Cl)c12	none
CCOC(=O)c1cc2c(=O)n3cccc(C)c3nc2n(Cc2ccco2)c1=NC(=O)c1cccnc1	none (no result: HDAC3 inh, beta cell repl)
CC(C)CNc1nc(N)c([N+](=O)[O-])c(NC2CCCCC2)n1	none
Cc1cccc(NC(=O)C(=O)NNC(=O)c2ccc(C(C)(C)C)cc2)c1	none
C#CCNC(=O)C1=C[C@@H](c2ccc3c(c2)OCO3)C[C@@H](OCc2ccc(CO)cc2)O1	none
C=CC[C@@H](CC(=O)NCCO)C(=O)N[C@@H](COC(=O)[C@@H](CC=C)Cc1ccc(F)cc1)Cc1c[nH]c2ccccc12	HDAC3 inh 25.9
CCC(C)C(=O)Nc1nnc(SCC(=O)Nc2ccc(F)cc2)s1 (stereo not given)	none
O=C(OC(c1ccc(NS(=O)(=O)c2ccccc2)cc1)(C(F)(F)F)C(F)(F)F)c1ccccc1	HDAC3 inh 34
Cc1[nH]n(-c2ccccc2)c(=S)c1C=Nc1cccc([N+](=O)[O-])c1	HDAC3 inh 55.0
O=C1C2C3C=CC(C3)C2C(=O)N1/N=C/c1cn(Cc2ccccc2)c2ccccc12 (stereo not given)	V-ATPase pH 13.5
